From PubChem BioAssay (NCI) come the findings set out here.

Common to all, as to assay: NCI-60 one-dose screen, 48 h (100 = growth as untreated, 0 = no growth, -100 = all killed)
The test system of one assay is A549/ATCC NSCLC. The conditions noted are these: 10 µM.
The next assay has as its system K-562 leukemia. The conditions noted are these: 10 µM.
A further assay deals with MDA-MB-231 breast. The conditions noted are these: 10 µM.
For another assay, the system named is SNB-75 CNS. Conditions: 10 µM.
The test system of a further assay is PC-3 prostate. The conditions noted are these: 10 µM.
The test system of a further assay is LOX IMVI melanoma. Conditions: 10 µM.
For a further assay, the system named is CAKI-1 renal. The conditions noted are these: 10 µM.
A further assay deals with MOLT-4 leukemia. The conditions noted are these: 10 µM.
Another assay deals with SR leukemia. The conditions noted are these: 10 µM.
Another assay has as its system HS 578T breast. Conditions: 10 µM.
The subject of another assay is BT-549 breast. The conditions noted are these: 10 µM.
In the next assay the test system is SW-620 colon. The conditions noted are these: 10 µM.
For a further assay, the system named is HCC-2998 colon. The conditions noted are these: 10 µM.
In a further assay the test system is KM12 colon. The conditions noted are these: 10 µM.
In a further assay the test system is MDA-MB-468 breast. The conditions noted are these: 10 µM unless noted.
Another assay deals with NCI-H23 lung. Conditions: 10 µM.
Another assay deals with ACHN renal. The conditions noted are these: 10 µM.
Another assay relates to OVCAR-3 ovarian. The conditions noted are these: 10 µM.
The subject of a further assay is SK-MEL-28 melanoma. Conditions: 10 µM.
A further assay relates to UO-31 renal. The conditions noted are these: 10 µM.

Compounds without any hit were thinned out: in the full panel of roughly 83,000, 20% have a hit.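 Note: values are percent growth. 100 is the growth of untreated cells, values between 100 and 0 indicate rising inhibition; between -100 and 0 indicates cell death.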 Values without a mark were called inactive. Active and inactive are the calls of the source. Rule for the calls: active = growth percent below 10; inactive = the rest.

Turning to `CN(C)CCc1cn(C2CCC2)c2cccc(O)c12`, the growth in the assay with A549/ATCC NSCLC was 71.8%; in the assay with K-562 leukemia it was 1.37% (active); in the assay with MDA-MB-231 breast it was 76%; with SNB-75 CNS it was 58.3%; in the assay with PC-3 prostate it was 59.9%; with LOX IMVI melanoma it was 50.4%. Further, the growth with CAKI-1 renal is 42.3%; with MOLT-4 leukemia, 57.2%; in the assay with SR leukemia it was 52.8%; in the assay on HS 578T breast it was 47.7%; in the assay with BT-549 breast it was 68.1%; in the assay on SW-620 colon it was 23%. For the same compound, the growth in the assay with HCC-2998 colon was -46.1% (active); with KM12 colon it was 76.1%; with MDA-MB-468 breast, 44.6%.

On to `O=C(/C=C/c1ccccc1Cl)c1nc2ccccc2n1Cc1ccc(F)cc1`, for which the growth with NCI-H23 lung is -78.2% (active); in the assay with K-562 leukemia, -25.9% (active); with ACHN renal it was -88% (active); in the assay with MOLT-4 leukemia it was -16.2% (active); in the assay with SR leukemia it was -27.9% (active); in the assay with OVCAR-3 ovarian it was -50.8% (active). Moreover, the figures for the growth in the assay with BT-549 breast, with HCC-2998 colon and in the assay with MDA-MB-468 breast were -92.2% (active), -99.7% (active) and -94.1% (active), respectively.

Consider `O=C(NCCCCC(c1ccc(F)cc1)c1ccc(F)cc1)Nc1ccc([N+](=O)[O-])c(C(F)(F)F)c1`, for which the growth in the assay on NCI-H23 lung is -10.2% (active); in the assay with MDA-MB-231 breast it was -70% (active); with PC-3 prostate, -4.82% (active); in the assay with SK-MEL-28 melanoma, 16.5%; in the assay with UO-31 renal, 0% (active); with CAKI-1 renal, -3.31% (active). Also, the growth was 1.5% (active) with OVCAR-3 ovarian; -3.33% (active) in the assay on HS 578T breast; 8.81% (active) in the assay on SW-620 colon; 7.86% (active) with HCC-2998 colon; 2.48% (active) in the assay with KM12 colon; -31.7% (active) in the assay on MDA-MB-468 breast.

With `O=C(NC([Se])=NC1CCCCC1)c1ccc2c(c1)OCO2`, the growth was 74.3% with K-562 leukemia; 68.5% in the assay on MDA-MB-231 breast; 10.6% in the assay on SNB-75 CNS; 51.6% in the assay with SK-MEL-28 melanoma; 38.5% in the assay on UO-31 renal; 17% in the assay on ACHN renal. For the same compound, the growth in the assay on MOLT-4 leukemia is 55.6%; in the assay with SR leukemia it was 60.3%; in the assay on OVCAR-3 ovarian, 25.3%; with HS 578T breast, 60.8%; with SW-620 colon, 41.2%; in the assay with KM12 colon, 32.4%. Further, the growth in the assay on MDA-MB-468 breast was 77.1%.

`CC(=C\C(=O)Oc1ccc2c3c1OC1C(O)CCC4(O)C(C2)N(CC2CCC2)CCC314)/C=C1\CCCc2ccccc21` (configuration not stated): the growth was 64.3% with NCI-H23 lung; 19.7% in the assay on K-562 leukemia; 75.3% with MDA-MB-231 breast; 40.8% in the assay on PC-3 prostate; 17.1% with SK-MEL-28 melanoma; 33.8% with UO-31 renal. The growth in the assay on CAKI-1 renal is 41.7%; with MOLT-4 leukemia it was 31.1%; in the assay on HS 578T breast it was 59.8%; in the assay on SW-620 colon it was 28.4%; with HCC-2998 colon, 31.2%; in the assay with KM12 colon it was 40.5%. Moreover, the growth in the assay with MDA-MB-468 breast is -15.4% (active).
